# From PubChem
# Nrf2 inh – Nrf2 qHTS screen for inhibitors. A549 ARE-Fluc reporter, luciferase luminescence, 18-24 h. Potency, µM (top dose mostly 46 µM), hits mostly inhibitors. 360,000 tested, 2.1% active. AID 504444, 2011; also: nearly all actives have a fitted effect of over 60% in size
#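 A549 ARE_Fluc cells, 5000/well, 5% FBS OPTI-MEM; compounds in dose-response, 18-24 h at 37 °C/5% CO2; CellTiter-Fluor viability read (Ex 405/Em 525), then BugLite luciferase luminescence = Nrf2 activity.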
# HepG2 tox – qHTS for Inhibitors of TGF-b: Cytotox Counterscreen; AID 588856, 2011; Potency, µM (doses to about 46.1 µM), actives largely listed as cytotoxic; HepG2 CAGA-GFP viability, ATP luminescence, 18 h; 410,000 tested, 0.76% active
#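 CellTiter-Glo luminescence gave cytotoxicity after 18 hours at 37 degrees C. The cells were HepG2 CAGA-GFP in 1% FBS DMEM, stimulated with 500 pg/mL TGF-beta after compound addition. %Activity was normalised to no-cell wells (complete cell-killing) and DMSO (no toxicity), and curves were fitted and classified.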
# A549 tox – Nrf2 qHTS screen for inhibitors: counterscreen for cytotoxicity. A549 ARE-Fluc cells, CellTiter-Fluor viability, 18-24 h. Potency, µM (doses to about 46 µM), hits mostly inhibitors. 390,000 tested, 0.16% active. AID 504648, 2011
#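 Cytotoxicity counterscreen: CellTiter-Fluor fluorescence was measured in A549 ARE_Fluc cells after 18-24 h of compound exposure in a concentration series. The subsequent BugLite luminescent read reports ARE-luciferase activity.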
# TGFb SMAD3 inh – qHTS for Inhibitors of TGF-b. HepG2 CAGA-GFP TGF-b/SMAD3 reporter, GFP fluorescence, 18 h; TGF-beta stimulated, 500 pg/mL final. Potency, µM (highest dose often 46.1 µM), most hits filed as inhibitors. 410,000 tested, 1.2% active; also: nearly all actives have a fitted effect of over 65% in size
#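 Cell-based qHTS in HEPG2 carrying a CAGA-GFP Smad reporter; compounds added before 500 pg/mL final TGF-beta, 18 h incubation at 37 degrees C, GFP fluorescence quantified per cell by imaging cytometry.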
# Nrf2 activator – qHTS of Nrf2 Activators; AREc32 ARE-luciferase reporter (MCF7-derived line), luminescence, 24 h; Potency, µM (top dose mostly 46.1 µM), usual class: activators; 410,000 tested, 0.31% active; AID 624171, 2012; also: nearly all actives have a fitted effect of over 65% in size
#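 Luminescent ARE reporter assay in AREc32_Fluc cells: overnight plating at 37 deg C, 24 hr compound incubation, Steady-Glo added, 30 min RT before reading.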
# A number is an active result; – = inactive; ? = inconclusive; · = no result shown; ! = not confirmed by another sample; [ ] = remark or other dose. Rows were chosen to be rich in hits. Some 3.6% of all compounds tested hit in one or more screens of this group. Calls follow the shape of the dose curve; as a rule, active = well fitted curve in the direction sought with a large enough effect; inconclusive = small, poorly fitted or top-dose-only effect, or another doubt; inactive = no such curve, though single readings can be large; an effect the other way counts as inactive or inconclusive.
SMILES,Nrf2 inh,HepG2 tox,A549 tox,TGFb SMAD3 inh,Nrf2 activator
C=CC(=O)N1C/C(=C/c2ccccc2)C(=O)/C(=C\c2ccccc2)C1,?,1.8µM,?,2.2µM,?
CC1=NN(C(N)=S)C(=O)C1N=Nc1cccc(C(=O)O)c1 (stereo unspecified),–,–,?,–,–
Cc1cccc(C)c1NC(=O)COc1ccc2c(C)c(Cc3ccccc3)c(=O)oc2c1C,–,–,–,–,–
Cc1cnc(=O)[nH]c1SCC(=O)Nc1nc2ccccc2s1,·,–,–,–,–
CCN1CCCc2cc(CN(CCN3CCOCC3)C(=O)Nc3ccc(C)c(C)c3)ccc21,–,–,?,?,–
Cc1cc(C)n2nc(SCC(=O)Nc3ccc(F)c(F)c3F)nc2n1,15µM,–,–,–,–
O=C1C2=C(Nc3ccccc3SC2c2ccc(C(F)(F)F)cc2)c2ccccc21 (stereo unspecified),?,–,?,11.2µM,–
NC(=O)COC(=O)CC(NC(N)=O)c1ccc(Cl)cc1 (stereo unspecified),–,–,–,–,–
COc1ccccc1C(=O)N1CCN(c2ccc(N3CCOCC3)nn2)CC1,–,–,–,–,–
CCCCNc1cc(C)nc(NCc2ccccc2)n1,18.4µM,–,–,?,–
CCN(CC(=O)Nc1c(F)cccc1F)C(=O)CCNC(=O)c1ccco1,–,–,–,–,–
COc1ccc(-c2c(C3C4C=CCC(C)C4C(=O)N3Cc3ccccc3)ccc3ccccc23)cc1 (stereo unspecified),20.6µM,–,–,–,·
CCC(C(=O)N1CCN(c2ccc(OC)cc2)CC1)n1nc(C)n2c(cc3occc32)c1=O (stereo unspecified),–,–,–,10µM,–
Cc1occc1C(=O)Nc1cccc(C(F)(F)F)c1,–,–,?,–,–
COc1ccccc1-c1c(C(F)(F)F)oc2cc(OS(C)(=O)=O)ccc2c1=O,8.2µM,–,–,–,–
CCOC(=O)c1ccc(NS(=O)C23CC4CC(CC(C4)C2)C3)cc1 (stereo unspecified),–,–,–,–,–
CC(C)C[C@H](NC(=O)c1[nH]cnc1C(=O)Nc1ccccc1)C(=O)OC(C)(C)C,?,–,?,16µM,–
Cc1cccc(C)c1NC(=O)CN(C)C(=O)c1ccc(N2C(=O)CCC2=O)cc1,–,–,–,–,–
Cc1cc(C)cc(OC(C)C(=O)Nc2nonc2-c2ccc(Br)cc2)c1 (stereo unspecified),?,–,–,15.8µM,–
Cc1cccc(Nc2c([N+](=O)[O-])cc(C(=O)N3CC(=O)Nc4ccccc43)cc2[N+](=O)[O-])c1,–,–,–,–,–
COc1ccc(CC(=O)Nc2cccc(-c3ccc4nncn4n3)c2)cc1OC,21µM,–,?,–,–
O=C(Nc1ccc(F)cc1)c1ccc(Br)c(S(=O)(=O)N2CCOCC2)c1,14.6µM,–,–,?,–
COc1ccc(OC)c(-c2csc(NC(=O)Cc3cccs3)n2)c1,16µM,–,–,?,–
CCOC(=O)[C@H]1[C@H]2COc3ccccc3[C@@H]2N2C(=O)[C@@H](CO)NC(=O)[C@@]12C,–,–,–,–,–
CN(C)c1ccc(C(C(=O)NC2CCCCC2)N(Cc2ccco2)C(=O)c2snc(C(N)=O)c2N)cc1 (stereo unspecified),15µM,–,?,–,–
SMILES,Nrf2 inh,HepG2 tox,A549 tox,TGFb SMAD3 inh,Nrf2 activator
C=C1C(=O)[C@]23C[C@H]1CC[C@H]2[C@]1(C)[C@@H](OC(C)=O)CC[C@@](C)(C(=O)O)[C@H]1C[C@@H]3OC(C)=O,·,–,·,10µM,–
COC(=O)c1ccc2[nH]c3cccc(/C(=C/c4ccccc4)c4ccccc4)c3c2c1,?,–,–,?,–
OC(C1=CC(=Cc2ccncc2)c2ccccc21)c1ccncc1 (stereo unspecified),20.6µM,–,–,–,?
C/C(=N\Nc1nc(C)cc(-c2ccccc2)n1)c1cccc(N)c1,21µM,–,–,?,–
Cc1ccc(NC(=S)N2CCN(Cc3ccc4c(c3)OCO4)CC2)c(C)c1,?,–,–,–,–
CC(C)(O)CCc1c(-c2ccc(O)cc2O)oc2c3c(cc(O)c2c1=O)OC(C)(C)C=C3,–,–,–,?,–
CCN(CC)CCCNC(=O)c1nn(C)c2c1CS(=O)(=O)c1ccccc1-2,18µM,–,–,–,–
COc1ccc2c(c1)c([C@@H]1[C@H](C)[C@H]3CCCC[C@H]3CN1S(=O)(=O)c1ccc(C)cc1)cn2C,–,–,–,–,–
Cc1ccc(S(=O)c2ccc([N+](=O)[O-])c3nonc23)cc1 (stereo unspecified),·,–,·,?,18µM
Cc1cccc(C)c1NC(=O)CN1C(=O)c2ccccc2Sc2ncccc21,–,–,–,–,–
NC(=O)c1c(NC(=O)CN2CCN(S(=O)(=O)c3ccccc3)CC2)sc2c1CCC2,18µM,–,?,?,–
O=C(CN1CC(=O)Oc2ccccc21)OCC(=O)c1ccc(Br)cc1,–,–,?,–,13µM
N#Cc1ccc(C(=O)Nc2ccc3c(c2)N(C2CCCC2)C(=O)c2ccccc2S3)cc1,·,–,–,5.6µM,–
Nc1nc(N)c2c(ccc3nccc32)[nH]1,–,1.3µM,–,?,–
COc1ccc(CNC(=O)CCc2nnc3ccc(N4CCC5(CC4)OCCO5)nn23)cc1,–,–,–,–,–
COc1cc([N+](=O)[O-])ccc1NC(=O)NNC(=O)C(C)Oc1ccc(F)cc1F (stereo unspecified),–,–,–,–,–
Cc1ccc(/C=C2/CNC/C(=C/c3ccc(C)cc3)C2=O)cc1,?,–,?,10µM,?
Cc1cccc(S(=O)(=O)C(C#N)c2nc3ccccc3nc2N2CC(C)OC(C)C2)c1 (stereo unspecified),16.4µM,–,–,–,–
Clc1ccccc1C1=CC(c2ccco2)n2ncnc2N1 (stereo unspecified),–,–,–,–,11µM
O=C(NCCCN1CCN(c2ccc(F)cc2)CC1)c1ccc2nc(Cc3ccccc3)oc2c1,·,–,–,11µM,–
Cc1nc2ccccc2nc1N/N=C/c1ccc(O)cc1,–,–,–,–,–
O=c1c(-c2n[nH]c(=S)o2)cccn1Cc1ccccc1,–,–,–,?,–
O=C(CCS(=O)(=O)c1nc(-c2ccc3c(c2)OCO3)cc(C(F)(F)F)n1)Nc1ccc(F)cc1F,–[9.27 µM],–,–,17.8µM,–
N#C/C(=C\c1ccccc1[N+](=O)[O-])c1nc(C2CC2)cs1,?,–,–,?,10µM
COc1cc(/C=C/c2ccc3ccccc3[n+]2C)cc(OC)c1OC,·,–,·,–,·
CCN1C(=O)c2cccc3c(S(=O)(=O)NCCCN4CCOCC4)ccc1c23,–,–,–,–,–
CCCCC(=O)NC(c1ccc([N+](=O)[O-])cc1)c1c(O)ccc2ccccc12 (stereo unspecified),?,–,?,?,–
CCOC(=O)c1c(C(F)(F)C(F)(F)C(F)(F)C(F)(F)F)n[nH]c1C,–,13µM,–,?,–
